Screens (PubChem)
Most compounds without a hit are left out; they make up all but 2.6% or so of the library.
eIF4E 4G PPI: blocks eIF4E binding to eIF4G; P63073+Q04637; TR-FRET eIF4E-eIF4GI(517-606) binding, 2 h; inhibition, % at 21.7 µM; 220,000 tested, 0.37% active;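 active = inhibition above about 30%, limit read from the data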;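 also: 0% = full FRET control wells and 100% = background wells lacking eIF4GI fragment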
Target sequence (P63073 whole entry, looked up, the tested form may be a part): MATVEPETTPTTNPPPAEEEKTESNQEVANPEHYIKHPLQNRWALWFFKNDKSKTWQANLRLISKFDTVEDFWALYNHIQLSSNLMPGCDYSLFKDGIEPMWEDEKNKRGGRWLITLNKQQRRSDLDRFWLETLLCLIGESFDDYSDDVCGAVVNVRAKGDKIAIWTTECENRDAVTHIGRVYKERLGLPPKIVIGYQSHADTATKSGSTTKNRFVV
Target sequence (Q04637 whole entry, looked up, the tested form may be a part): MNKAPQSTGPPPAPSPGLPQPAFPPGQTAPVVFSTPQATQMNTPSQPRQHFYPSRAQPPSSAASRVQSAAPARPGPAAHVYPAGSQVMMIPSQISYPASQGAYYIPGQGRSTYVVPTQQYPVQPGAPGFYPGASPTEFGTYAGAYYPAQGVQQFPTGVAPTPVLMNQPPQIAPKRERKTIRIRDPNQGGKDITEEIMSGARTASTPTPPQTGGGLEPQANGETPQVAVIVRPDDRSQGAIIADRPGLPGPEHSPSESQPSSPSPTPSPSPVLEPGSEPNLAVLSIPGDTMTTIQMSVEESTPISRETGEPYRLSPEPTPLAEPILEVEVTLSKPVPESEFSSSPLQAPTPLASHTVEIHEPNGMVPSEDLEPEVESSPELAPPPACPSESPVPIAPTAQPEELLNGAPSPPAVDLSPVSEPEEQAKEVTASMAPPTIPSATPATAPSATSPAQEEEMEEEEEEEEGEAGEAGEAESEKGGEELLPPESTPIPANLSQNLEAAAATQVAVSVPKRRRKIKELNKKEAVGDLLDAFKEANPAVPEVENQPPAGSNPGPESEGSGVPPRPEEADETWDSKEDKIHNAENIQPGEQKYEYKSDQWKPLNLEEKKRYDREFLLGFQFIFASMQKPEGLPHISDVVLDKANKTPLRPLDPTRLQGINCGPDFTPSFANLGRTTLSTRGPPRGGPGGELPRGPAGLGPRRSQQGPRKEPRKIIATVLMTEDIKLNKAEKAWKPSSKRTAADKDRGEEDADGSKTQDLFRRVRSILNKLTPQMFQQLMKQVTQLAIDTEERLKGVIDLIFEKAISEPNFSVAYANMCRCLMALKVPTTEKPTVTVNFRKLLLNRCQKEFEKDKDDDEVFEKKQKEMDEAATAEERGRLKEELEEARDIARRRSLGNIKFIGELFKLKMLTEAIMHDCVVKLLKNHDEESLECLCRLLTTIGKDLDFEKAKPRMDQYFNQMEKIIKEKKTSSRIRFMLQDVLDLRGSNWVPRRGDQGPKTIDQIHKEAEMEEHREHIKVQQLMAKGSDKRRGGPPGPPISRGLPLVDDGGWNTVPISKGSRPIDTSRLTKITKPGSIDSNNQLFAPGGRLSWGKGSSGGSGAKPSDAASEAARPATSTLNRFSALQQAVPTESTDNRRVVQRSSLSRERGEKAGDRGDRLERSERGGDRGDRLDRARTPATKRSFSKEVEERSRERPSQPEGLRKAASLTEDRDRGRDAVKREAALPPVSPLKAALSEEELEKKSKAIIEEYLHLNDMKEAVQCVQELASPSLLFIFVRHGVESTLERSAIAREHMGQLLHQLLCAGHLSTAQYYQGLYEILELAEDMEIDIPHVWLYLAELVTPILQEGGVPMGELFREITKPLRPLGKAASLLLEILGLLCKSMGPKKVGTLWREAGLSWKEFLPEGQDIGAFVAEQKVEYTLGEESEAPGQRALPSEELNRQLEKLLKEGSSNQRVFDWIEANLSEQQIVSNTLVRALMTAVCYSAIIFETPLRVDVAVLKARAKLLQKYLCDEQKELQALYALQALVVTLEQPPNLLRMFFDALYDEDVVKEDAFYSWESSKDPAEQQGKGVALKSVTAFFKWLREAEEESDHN
Mcl1 Noxa PPI: disrupts binding of human Mcl-1 to Noxa peptide; 220,000 tested, 1.5% active; inhibition, % at 21.7 µM; Q07820; TR-FRET Mcl-1/Noxa peptide binding, 2 h;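 active = compounds that cut the protein-peptide binding signal by more than 50% relative to plate controls in a single-dose test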;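 also: His-tagged Mcl-1 with rhodamine Noxa BH3 peptide and terbium anti-His antibody; 0% = Mcl-1 plus Noxa peptide wells and 100% = peptide-only wells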
Mcl-1 Bim block: disrupts Bim peptide binding to human Mcl-1 | Bead-based flow cytometry, Bim peptide-Mcl-1 binding | 190,000 tested, 0.1% active | inhibition, % at 10 µM; in the data active = inhibition above about 40%;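 also: 0% = no compound tracer wells and 100% = peptide blocker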
14-3-3 Bad inh: disrupts binding of bovine 14-3-3 zeta to phospho-Bad peptide; inhibition, % at 21.7 µM; TR-FRET 14-3-3zeta/Dy647-pBad peptide displacement, 1 h; AID 781; 220,000 tested, 0.71% active;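 active = inhibition above about 70%, limit read from the data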;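 also: 0% = full 14-3-3 plus peptide FRET controls and 100% = background without 14-3-3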
Mcl1 Bid PPI: Mcl-1/Bid interaction inhibition; Q07820; inhibition, % at 21.7 µM; 220,000 tested, 0.97% active; TR-FRET Mcl-1/Bid-Dy647 peptide binding, 1536-well;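 active = compounds that cut the binding signal by more than half at the single screening dose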;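 also: His-tagged Mcl-1 with europium anti-His antibody binding Bid BH3 peptide; 0% = Mcl-1 plus peptide wells and 100% = peptide-only wells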
MCL1-BIM inh: MCL1-BIM-BH3 interaction inhibition (human) | AID 2057 | 320,000 tested, 0.68% active | inhibition, % at 10.9 µM | GST-MCL1 / FITC-Bim-BH3 fluorescence polarization | Q07820;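 active = inhibition above the mean inhibition of all tested compounds plus 3 SD, set per campaign, cut at about 40% in these data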;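 also: 0% = DMSO wells and 100% = unlabeled Bim-BH3 peptide control; higher means more loss of mP so more displacement of Bim peptide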
The depositor's hits bear a star; · = no result shown; [ ] = dose if it differs, or a comment.

SMILES	eIF4E 4G PPI	Mcl1 Noxa PPI	Mcl-1 Bim block	14-3-3 Bad inh	Mcl1 Bid PPI	MCL1-BIM inh
O=C(Nc1ccc(S(=O)(=O)Nc2ncccn2)cc1)c1nn(Cc2ccccc2)c(=O)c2ccccc12	-9	-2	·	3	-37	-1
O=C(O)c1ccc(-c2ccc(/C=C3\NC(=O)N(Cc4ccc(Cl)cc4)C3=O)o2)cc1	33*	61*	·	29	-33	·
COC(=O)c1sc(S(=O)(=O)N2CCCCC2C)c(C(=O)OC)c1C (configuration not stated)	·	·	·	·	·	6
O=C(/C=C/c1cccnc1)c1cccc(O)c1	·	·	·	·	·	10
COc1ccc(C2C=C(c3ccc(Cl)cc3)Nc3nc(NC(C)=O)nn32)cc1 (configuration not stated)	·	17	0	·	-117	158*
CC(NC(N)=O)C(=O)Nc1ccc(Cl)c(S(=O)(=O)Nc2ccc(Br)cc2)c1 (configuration not stated)	-1	57*	-1	-1	-4	-2
CC1(C)CCCN(C(=O)c2ccc3c(c2NCCO)C(=O)c2ccccc2C3=O)C1	6	3	-4	81*[fluorescence artefact?]	-9	14
CC(C)C(=O)NC(c1cccs1)c1cc([N+](=O)[O-])c2cccnc2c1O (configuration not stated)	-6	63*	-7	17	55*	2
N#CC1=C(N)C(C#N)(C#N)C(c2ccncc2)C2CN(C(=O)OCc3ccccc3)CC=C12 (configuration not stated)	-1	15	-4	-2	-26	14
COc1ccc(NC(=O)c2ccccc2NS(C)(=O)=O)cc1OC	-19	8	-6	-4	51*	3
CCOC(=O)[C@H]1[C@H]2COc3ccc(Br)cc3[C@@H]2N2C(=O)CN(Cc3ccco3)C(=O)[C@@]12C	·	·	·	·	·	7
CN1CCN(CCCNC(=O)Nc2cccc3ccccc23)CC1	10	17	-5	11	-3	2
CNC(=S)N/N=C/c1cn(CCOc2cccc(OC)c2)c2ccccc12	-2	-14	-6	-7	-98	15
CCN1CCN(CCNC(=O)c2ccc3c(c2)N(Cc2ccc(F)cc2)C(=O)/C(=C/c2ccccc2)S3)CC1	37*	29	-4	52	11	5
CCOc1c(O)ccc(/C=C2\SC(=S)NC2=O)c1[N+](=O)[O-]	4	72*	0	19	-47	12
Cc1ccc2nc(NC(=O)c3ccccc3F)sc2c1	·	·	·	·	·	2
Cc1ccc(OCC(=O)c2c(O)c3ccccc3oc2=O)cc1C	1	24	-3	74*	7	3
COc1ccc(CN(C)S(=O)(=O)c2c(C)noc2C)cc1OC	·	·	·	·	·	0
Nc1nc(Nc2cccc(F)c2)nc(N2CCOCC2)c1[N+](=O)[O-]	0	10	·	-3	77*	2
COc1cccc(N2CCN(C3CC(=O)N(c4ccc(Cl)c(Cl)c4)C3=O)CC2)c1 (configuration not stated)	6	12	-1	-11	59*	8
N#C/C(=C/c1ccc(-c2cc([N+](=O)[O-])ccc2Cl)o1)C(N)=O	-2	70*	·	49	57*	28
Cc1ccc(S(=O)(=O)Nc2c(C)n(C)n(-c3ccccc3)c2=O)cc1C(=O)NCc1ccccn1	84*	-8	-3	3	-14	0
CCOc1ccc2cc(C3CC(c4ccco4)=NN3S(C)(=O)=O)c(=O)[nH]c2c1 (configuration not stated)	36*	26	·	5	-10	-2
COc1cc2c(cc1NC(=S)NC(=O)/C=C/c1ccc(OC)c(OC)c1)oc1ccccc12	17	47	1	81*[fluorescence artefact?]	62*	·
COc1ccc(/C=C/C(O)=C2/C(=O)N(C)C3(C)CC2c2ccccc2O3)cc1 (configuration not stated)	4	10	0	0	-13	0
SMILES	eIF4E 4G PPI	Mcl1 Noxa PPI	Mcl-1 Bim block	14-3-3 Bad inh	Mcl1 Bid PPI	MCL1-BIM inh
CC(NS(=O)(=O)c1ccc2c(c1)CC(C)N2C(=O)C1CC1)c1ccccc1 (configuration not stated)	·	·	·	·	·	3
CCC(C)C(=O)Nc1nnc(SCC(=O)Nc2ccccc2F)s1 (configuration not stated)	-2	14	0	87*	-4	0
Cc1ccc(S(=O)(=O)/N=C2/NC(=O)/C(=C/c3ccccn3)S2)cc1	2	31	0	10	1	6
O=C(/C=C/c1ccco1)Nc1ccc(C(=O)N2CCOCC2)cc1	16	11	-3	3	-56	6
COc1ccc(C(C)=O)cc1COC(=O)c1ccc(OCc2c(C)noc2C)cc1	-37	-80	7	73*	52*	-2
CN(C)c1ccc(/C=C(\C#N)C(=O)c2ccccc2)cc1	-6	21	·	-14	-60	-149
O=C(NN(C(=O)c1ccccc1)c1ccccc1)c1ccccc1	-3	12	·	-6	-19	5
O=C(Cc1c[nH]c2ccccc12)NCc1ccccc1F	1	9	2	-13	-31	-2
CCCCC1=CC2=CC(=O)C(C)(OC(=O)CC)C(=O)C2=CN1c1ccccc1 (configuration not stated)	71*	-1	·	5	-84	12
Cc1nc2ccc(NC3=NCCCCC3)cc2s1	5	6	0	79*	9	-1
Oc1cc2c(cc1C(c1ccc(Cl)c(Cl)c1)N1CCCC1)OCO2 (configuration not stated)	38*	92*	-3	18	94*	·
NS(=O)(=O)c1ccc(-c2ccc(/C=C3\NC(=S)NC3=O)o2)cc1	·	·	·	·	·	-106
O=C(CSc1nc2c(c(C(F)(F)F)n1)CCc1ccccc1-2)NCc1ccccc1	5	-33	0	-10	-13	9
c1coc(CN2CCN(C(c3cccs3)c3nnnn3C3CCCC3)CC2)c1 (configuration not stated)	0	29	2	77*	28	1
N#Cc1c2ccc(O)cc2n2ccccc12	4	43	11	-9	-12	44*
O=C(O)c1[nH]c2ccccc2c1C=NCc1ccccc1Cl	5	-5	0	-7	89*	0
COc1ccc(-c2[nH]ncc2-c2cscn2)c(O)c1	-1	16	-4	-13	-27	-1
CC(C)(C)C(=O)NCCN1CCN(C(=O)C(C)(C)C)CC1	-3	12	-2	-6	0	7
Nc1ccc(C2=Nc3cccc4cccc(c34)N2)cc1	17	77*	3	9	10	·
CCC(=O)NCc1cc(-c2nn(C)c(=O)c3ccccc23)ccc1C	1	5	-2	-2	5	3
COc1ccc(C(=O)NC(CO)c2nnc(SCc3ccc(Cl)c(Cl)c3)n2C)cc1 (configuration not stated)	-1	0	41*	-3	-3	3
O=C(NCCc1ccc(Cl)cc1)c1ccc2[nH]c(=O)c(=O)[nH]c2c1	·	·	·	·	·	4
COc1ccc(O)c(/C=C(\C#N)C(=O)Nc2cccnc2)c1	37*	3	-3	20	-6	-4
Cc1ccc(C(=O)NNc2c3ccccc3nc3ccccc23)cc1	2	81*	·	55	12	17
Cc1ccc2[nH]c(=O)c3cc(C(=O)N(C)C4CCCCC4)sc3c2c1	·	·	·	·	·	7
Cc1ccc(Nc2ncnc3ccccc23)cc1	1	23	3	4	-2	8
C=CCNc1nc(-c2ccc(OC)cc2OC)cs1	8	19	-4	76*	15	6
Cc1cc(C(=O)Nc2ncn(Cc3ccc(F)cc3)n2)ccc1[N+](=O)[O-]	-4	-1	·	1	-18	2
